Assay results from PubChem BioAssay AID1159580 (chemical genetic matrix, 2015).
The campaign covered roughly 5,500 compounds. About 2,000 (36%) were called active. Inconclusive results (about 18%) are left out. Cut-off read from the data, not from the text of the source: active = normalized growth mostly below about 0.91 (no sharp cut-off); inconclusive = no clear call, values can overlap the other calls; inactive = mostly above about 0.92. Some of the results follow.

Assay: chemical genetic growth profiling, strain panel (AID 1159580);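 note: tested at 20 µM; growth read once vehicle control cultures reached saturation at 30 °C; 1 = growth at the plate median or of vehicle wells; lower values mean less growth of the strain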
Conditions: growth OD

Measured: normalized growth

CC[C@@]1(O)C[C@H](O[C@H]2C[C@H](N(C)C)[C@H](O)[C@H](C)O2)c2c(cc3c(c2O)C(=O)c2c(O)cccc2C3=O)[C@H]1C(=O)OC
inactive: S. cerevisiae deletion strains, locus YKL068W, stronger effect = lower value 0.965 | S. cerevisiae deletion strains, locus YKR026C, strain gcn3, stronger effect = lower value 0.945 | S. cerevisiae deletion strains, locus YKR091W, strain srl3, stronger effect = lower value 0.945 | S. cerevisiae deletion strains, locus YLL041C, strain sdh2, stronger effect = lower value 0.944 | S. cerevisiae deletion strains, locus YLR113W, strain HOG1, stronger effect = lower value 1.02 | S. cerevisiae deletion strains, locus YLR258W, strain gsy2, stronger effect = lower value 0.929 | S. cerevisiae deletion strains, locus YLR357W, strain rsc2, stronger effect = lower value 0.939 | S. cerevisiae deletion strains, locus YLR384C, strain iki3, stronger effect = lower value 0.93 | S. cerevisiae deletion strains, locus YML016C, strain PPZ1, stronger effect = lower value 0.929 | S. cerevisiae deletion strains, locus YMR125W, strain sto1, stronger effect = lower value 1.05 | S. cerevisiae deletion strains, locus YMR263W, strain SAP30, stronger effect = lower value 0.92 | S. cerevisiae deletion strains, locus YMR307W, strain GAS1, stronger effect = lower value 0.601 | S. cerevisiae deletion strains, locus YNL153C, strain GIM3, stronger effect = lower value 0.94 | S. cerevisiae deletion strains, locus YNL183C, strain NPR1, stronger effect = lower value 0.926 | S. cerevisiae deletion strains, locus YNL322C, strain KRE1 (second series), stronger effect = lower value 0.922 | S. cerevisiae deletion strains, locus YNR049C, strain mso1, stronger effect = lower value 0.946 | S. cerevisiae deletion strains, locus YOL012C, strain htz1 0.351 | S. cerevisiae deletion strains, locus YOR001W, strain rrp6, stronger effect = lower value 0.934 | S. cerevisiae deletion strains, locus YOR061W, strain CKA2, stronger effect = lower value 0.89 | S. cerevisiae deletion strains, locus YOR080W, strain dia2, stronger effect = lower value 0.97 | S. cerevisiae deletion strains, locus YOR231W, strain MKK1, stronger effect = lower value 0.994 | S. cerevisiae deletion strains, locus YOR290C, strain snf2, stronger effect = lower value 0.932 | S. cerevisiae deletion strains, locus YPL078C, strain atp4, stronger effect = lower value 0.961 | S. cerevisiae deletion strains, locus YPL106C, strain sse1, stronger effect = lower value 1.04 | S. cerevisiae deletion strains, locus YPL256C, strain CLN2, stronger effect = lower value 0.963 | S. cerevisiae deletion strains, locus YPR141C, strain kar3, stronger effect = lower value 0.935
active: S. cerevisiae deletion strains, locus YKL085W, strain MDH1 (second series), stronger effect = lower value 0.914 | S. cerevisiae deletion strains, locus YKL085W, strain MDH1, stronger effect = lower value 0.914 | S. cerevisiae deletion strains, locus YKL160W, strain elf1, stronger effect = lower value 0.873 | S. cerevisiae deletion strains, locus YKL190W, strain CNB1, stronger effect = lower value 0.876 | S. cerevisiae deletion strains, locus YKR001C, strain vps1, stronger effect = lower value 0.639 | S. cerevisiae deletion strains, locus YLL001W, strain dnm1, stronger effect = lower value 0.869 | S. cerevisiae deletion strains, locus YLL026W, stronger effect = lower value 0.908 | S. cerevisiae deletion strains, locus YLR027C, strain aat2, stronger effect = lower value 0.877 | S. cerevisiae deletion strains, locus YLR039C, strain RIC1, stronger effect = lower value 0.491 | S. cerevisiae deletion strains, locus YLR058C, strain SHM2, stronger effect = lower value 0.89 | S. cerevisiae deletion strains, locus YLR102C, strain apc9, stronger effect = lower value 0.901 | S. cerevisiae deletion strains, locus YLR221C, strain rsa3, stronger effect = lower value 0.855 | S. cerevisiae deletion strains, locus YLR262C, strain YPT6 (second series), stronger effect = lower value 0.649 | S. cerevisiae deletion strains, locus YLR262C, strain YPT6, stronger effect = lower value 0.462 | S. cerevisiae deletion strains, locus YLR268W, strain sec22, stronger effect = lower value 0.691 | S. cerevisiae deletion strains, locus YLR320W, strain mms22, stronger effect = lower value 0.245 | S. cerevisiae deletion strains, locus YLR330W, strain CHS5, stronger effect = lower value 0.873 | S. cerevisiae deletion strains, locus YLR342W, strain FKS1 (second series), stronger effect = lower value 0.769 | S. cerevisiae deletion strains, locus YLR342W, strain FKS1, stronger effect = lower value 0.862 | S. cerevisiae deletion strains, locus YLR370C, strain arc18, stronger effect = lower value 0.899 | S. cerevisiae deletion strains, locus YLR371W, strain rom2, stronger effect = lower value 0.846 | S. cerevisiae deletion strains, locus YLR418C, strain cdc73, stronger effect = lower value 0.69 | S. cerevisiae deletion strains, locus YML032C, strain rad52, stronger effect = lower value 0.241 | S. cerevisiae deletion strains, locus YML120C, strain ndi1, stronger effect = lower value 0.912 | S. cerevisiae deletion strains, locus YML124C, strain tub3, stronger effect = lower value 0.9 | S. cerevisiae deletion strains, locus YMR058W, strain fet3, stronger effect = lower value 0.818 | S. cerevisiae deletion strains, locus YMR078C, strain ctf18, stronger effect = lower value 0.724 | S. cerevisiae deletion strains, locus YMR129W, stronger effect = lower value 0.921 | S. cerevisiae deletion strains, locus YMR205C, strain PFK2, stronger effect = lower value 0.779 | S. cerevisiae deletion strains, locus YMR223W, strain ubp8, stronger effect = lower value 0.838 | S. cerevisiae deletion strains, locus YMR231W, strain pep5, stronger effect = lower value 0.918 | S. cerevisiae deletion strains, locus YNL067W, strain RPL9B, stronger effect = lower value 0.824 | S. cerevisiae deletion strains, locus YNL071W, strain lat1, stronger effect = lower value 0.815 | S. cerevisiae deletion strains, locus YNL209W, strain ssb2, stronger effect = lower value 0.871 | S. cerevisiae deletion strains, locus YNL233W, strain BNI4, stronger effect = lower value 0.861 | S. cerevisiae deletion strains, locus YNL248C, strain rpa49, stronger effect = lower value 0.309 | S. cerevisiae deletion strains, locus YNL250W, strain rad50, stronger effect = lower value 0.559 | S. cerevisiae deletion strains, locus YNL271C, strain bni1, stronger effect = lower value 0.916 | S. cerevisiae deletion strains, locus YNL298W, strain CLA4, stronger effect = lower value 0.898 | S. cerevisiae deletion strains, locus YNL307C, strain MCK1, stronger effect = lower value 0.864 | S. cerevisiae deletion strains, locus YNL322C, strain KRE1, stronger effect = lower value 0.893 | S. cerevisiae deletion strains, locus YNR052C, strain pop2, stronger effect = lower value 0.65 | S. cerevisiae deletion strains, locus YOL006C, strain TOP1, stronger effect = lower value 0.198 | S. cerevisiae deletion strains, locus YOL147C, strain pex11, stronger effect = lower value 0.837 | S. cerevisiae deletion strains, locus YOR069W, strain VPS5, stronger effect = lower value 0.895 | S. cerevisiae deletion strains, locus YOR070C, strain gyp1, stronger effect = lower value 0.898 | S. cerevisiae deletion strains, locus YOR083W, strain WHI5, stronger effect = lower value 0.81 | S. cerevisiae deletion strains, locus YOR106W, strain vam3, stronger effect = lower value 0.672 | S. cerevisiae deletion strains, locus YOR136W, strain idh2, stronger effect = lower value 0.894 | S. cerevisiae deletion strains, locus YOR144C, strain elg1, stronger effect = lower value 0.857 | S. cerevisiae deletion strains, locus YOR184W, strain ser1, stronger effect = lower value 0.591 | S. cerevisiae deletion strains, locus YOR265W, strain rbl2, stronger effect = lower value 0.917 | S. cerevisiae deletion strains, locus YOR270C, strain vph1, stronger effect = lower value 0.39 | S. cerevisiae deletion strains, locus YOR316C, strain cot1, stronger effect = lower value 0.915 | S. cerevisiae deletion strains, locus YPL051W, strain arl3, stronger effect = lower value 0.785 | S. cerevisiae deletion strains, locus YPL055C, strain LGE1, stronger effect = lower value 0.744 | S. cerevisiae deletion strains, locus YPL240C, strain hsp82, stronger effect = lower value 0.92 | S. cerevisiae deletion strains, locus YPL241C, strain CIN2, stronger effect = lower value 0.929 | S. cerevisiae deletion strains, locus YPR119W, strain clb2, stronger effect = lower value 0.901 | S. cerevisiae deletion strains, locus YPR163C, strain tif3, stronger effect = lower value 0.783 | S. cerevisiae deletion strains, locus YPR167C, strain met16, stronger effect = lower value 0.882 | S. cerevisiae deletion strains, strain wtn01, stronger effect = lower value 0.759 | S. cerevisiae strains, strain wild type, stronger effect = lower value 0.841
